Bioassay records: PubChem BioAssay, several laboratories
Anthrax LF prot – blocks Bacillus anthracis lethal factor protease | P15917 | AID 588501 | inhibition, % at 10 µM | 360,000 tested, 0.12% active | multiplex microsphere protease cleavage assay, LF; also: plate controls were buffer without enzyme for full effect and enzyme alone for no effect
Target sequence (P15917 whole entry, looked up): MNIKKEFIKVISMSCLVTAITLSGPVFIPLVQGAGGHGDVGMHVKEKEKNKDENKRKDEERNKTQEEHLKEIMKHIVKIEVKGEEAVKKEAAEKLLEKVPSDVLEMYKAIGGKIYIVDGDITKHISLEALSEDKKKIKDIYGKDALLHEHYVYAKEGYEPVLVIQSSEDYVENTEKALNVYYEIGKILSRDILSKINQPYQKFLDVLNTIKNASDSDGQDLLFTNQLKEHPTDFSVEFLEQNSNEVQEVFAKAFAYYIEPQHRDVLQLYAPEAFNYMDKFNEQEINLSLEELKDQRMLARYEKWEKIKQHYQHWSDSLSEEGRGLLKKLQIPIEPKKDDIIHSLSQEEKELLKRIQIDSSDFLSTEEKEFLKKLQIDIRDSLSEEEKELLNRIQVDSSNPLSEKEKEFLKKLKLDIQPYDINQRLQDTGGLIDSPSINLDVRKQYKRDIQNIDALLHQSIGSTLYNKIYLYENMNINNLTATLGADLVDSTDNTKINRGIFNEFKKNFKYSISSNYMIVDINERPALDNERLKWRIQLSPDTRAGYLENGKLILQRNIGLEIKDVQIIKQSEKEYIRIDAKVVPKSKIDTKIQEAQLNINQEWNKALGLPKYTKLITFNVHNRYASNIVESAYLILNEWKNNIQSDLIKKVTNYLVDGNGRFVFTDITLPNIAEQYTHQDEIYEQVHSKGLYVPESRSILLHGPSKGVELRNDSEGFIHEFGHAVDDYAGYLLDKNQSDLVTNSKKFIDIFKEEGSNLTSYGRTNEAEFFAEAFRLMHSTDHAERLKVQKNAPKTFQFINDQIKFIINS
DUSP3 inh – DUSP3 (human) phosphatase inhibition; recombinant VHR phosphatase, pNPP absorbance; inhibition, % at 13.3 µM; 290,000 tested, 0.52% active; AID 1654; in the data active = inhibition above about 50%
Autofluor counter – compound fluorescence in toxin protease inhibitor counterscreen; compound autofluorescence counterscreen, microsphere flow cytometry; active compounds read high; fluorescence intensity (concentration not given with the values); 360,000 tested, 3.1% active; AID 624483; in the data active = fluorescence intensity above about 16000; inconclusive = no clear call, values can overlap the other calls
MazEF act – increases E. coli MazEF RNase cleavage of RNA. P0AE70. FAM/BHQ RNA-DNA oligo cleavage fluorescence, 5 h. activation, % at 20 µM. 350,000 tested, 0.32% active. AID 504720; in the data active = activation above about 50%
BoNT F protease – BoNT F light chain protease inhibition | Multiplex microsphere protease cleavage assay, flow cytometry | inhibition, % at 10 µM | 360,000 tested, 0.22% active; in the data active = inhibition above about 35%, passing the limit was not always enough; inconclusive = no clear call, values can overlap the other calls; also: plate controls were buffer without enzyme for full effect and enzyme alone for no effect
BoNT A protease – inhibitors of Botulinum neurotoxin A light chain protease | inhibition, % at 10 µM | 360,000 tested, 0.17% active | AID 588499 | multiplex microsphere protease substrate cleavage, flow cytometry; also: plate controls were buffer without enzyme for full effect and enzyme alone for no effect
* hit, by the source's call; ? = inconclusive; nt = not tested or not shown; ! = repeats disagree. Compounds with a hit are over-represented: about 4% of the library has one in this group of screens. Rule as the data show it, unless noted: active = inhibition above about 30%; inconclusive = no clear call, values can overlap the other calls; inactive = below that.

SMILES	Anthrax LF prot	DUSP3 inh	Autofluor counter	MazEF act	BoNT F protease	BoNT A protease
CN(Cc1ccccc1)C(=O)c1ccccc1NC(=O)C1CC1	-2	28	2256	-1	0	-1
CCOC(=O)COc1ccccc1-c1ccno1	-3	11	21115*	0	-8	?
O=C(CCS(=O)(=O)Cc1ccc(Cl)cc1)NCCCN1CCN(c2ccccc2F)CC1	0	-8	22031*	8	-6	-3
CCc1nc(N2CCCCC2C)c2oc3ccccc3c2n1 (stereo not drawn)	1	14	19411*	-6	-1	1
CCOC(=O)C(Sc1nnc(-c2ccncc2)o1)C(C)=O (stereo not drawn)	-2	-5	16214*	0	-4	0
CN1CCc2ccccc2C1C1CCNCC1 (stereo not drawn)	-1	14	24213*	-13	-9	-5
O=C(NC1CCCCC1)C(c1ccc(F)cc1)N(Cc1ccco1)C(=O)Cn1nnc2ccccc21 (stereo not drawn)	0	18	18842*	8	4	2
CCOc1cc(C2C(C#N)=C(N)OC(C)=C2C(C)=O)cc(Br)c1O (stereo not drawn)	2	50*	7340	-116	4	2
Cc1ccc(NC(=O)C2CCCN(S(=O)(=O)c3c(C)noc3C)C2)cc1 (stereo not drawn)	1	20	4048	10	0	-1
COc1ccccc1-n1cc(CN2CCCC(CO)(Cc3cccc(Cl)c3)C2)cn1 (stereo not drawn)	-7	21	5237	1	1	-2
O=C(NNC(=O)c1cccs1)c1ccccn1	2	nt	3683	-5	0	0
CC1(C)Cc2c(cnn2-c2ccc(F)cc2)C(NC(=O)CCC(F)(F)F)C1 (stereo not drawn)	10	59*	3217	8	?	-3
O=C(Nc1ccc(F)cc1)c1cnc(-c2ccccc2)nc1-c1ccccc1	-8	25	18660*	4	8	?
CC(C)CO/C(=N/S(=O)(=O)c1ccccc1)c1ccccc1	-3	49	21474*	5	-3	-1
CSc1nnc(-c2ccccc2Cl)o1	-1	29	2705	2	1	0
COc1ccc(OC)c(NC(=O)c2sc3nc(Cc4ccccc4)cc(C(F)(F)F)c3c2N)c1	1	21	20176*	0	0	1
NC(=O)CSc1nnc(Cc2cccs2)n1C1CCCCC1	3	23	19288*	1	0	2
CCc1ccc(C(=O)c2oc3nc(C)cc(C)c3c2N)cc1	-5	7	20259*	2	-3	-3
CSc1nc(-c2ccc(Cl)cc2)c(C#N)c(=O)n1C	-3	14	4173	8	0	0
O=C(COc1cccc(C(F)(F)F)c1)NCCCN1CCCC1=O	3	4	16354*	-13	0	?
O=C(CSc1nnnn1-c1cccc2ccccc12)Nc1ccc(N2CCOCC2)c(Cl)c1	-7	19	16201*	-3	1	0
CC1CCCN(S(=O)(=O)c2ccc(NC(=O)CN3CCN(C)CC3)cc2)C1 (stereo not drawn)	1	7	16136*	1	-2	0
CCN(CC(=O)Nc1ccc(NC(C)=O)cc1)C(=O)/C=C/c1ccccc1	3	nt	4830	0	8	1
CCN(CC)CCn1c(NCc2ccco2)nc2ccccc21	-1	17	21505*	-8	-8	-4
COc1cccc(-c2nc(N3CCCCC3)c3ccccc3n2)c1O	-4	nt	5096	4	4	0
SMILES	Anthrax LF prot	DUSP3 inh	Autofluor counter	MazEF act	BoNT F protease	BoNT A protease
CCCCNc1c(-c2ccc(OC)c(SC3CCCCC3)c2)nc2cc(C)ccn12	-5	nt	3292	-13	-10	-1
COc1ccc(Cl)cc1/C=C/c1ccc2cccc(O)c2n1	5	-2	3421	1	1	2
COc1ccc(C2C(=O)N(C3CCCCC3)CC(=O)N2Cc2ccc3c(c2)OCO3)cc1 (stereo not drawn)	-2	6	15747	-3	0	3
Cc1ccc(C(=O)C2CCN(CC(=O)Nc3ccc(N(C)C)cc3)CC2)cc1	-1	8	21202*	-1	-5	?
CC(=O)c1cccc(NC(=O)CN(c2ccccc2F)S(C)(=O)=O)c1	0	-17	22974*	4	2	1
COC(=O)COC(=O)CC(CC(N)=O)c1ccccc1 (stereo not drawn)	-1	22	22984*	7	1	1
CCOC(=O)c1c(NC(=O)CN2CCOCC2)sc(C(=O)NC)c1C	0	3	22110*	-2	-3	-1
Cc1ccc(C(=O)NCc2ccccc2)c(F)c1F	-1	26	4582	1	-1	0
CC(=O)Nc1nonc1NC(=O)CSc1nc2ccccc2o1	-2	-1	22359*	0	0	0
Cc1occc1-c1nnc(SCc2nc3ccccc3c(=O)n2CC#N)n1C	-1	29	23590*	11	-5	0
CCOC(=O)[C@]12CCC=C1N(Cc1ccccc1)C(=O)[C@H](CC(=O)N1CCCCC1)C2	0	nt	4408	nt	2	0
CCC(=O)NCCn1ccc2ccccc21	2	-2	6615	20	0	1
O=C(Nc1ccccc1C(=O)N1CCCC1)C1COc2ccccc2O1 (stereo not drawn)	-6	22	4157	-1	-2	-1
CCCNC(=O)c1n[nH]c(=O)c2ccccc12	-1	12	5563	5	4	0
NS(=O)(=O)c1ccc(NC(=O)CSc2ncccn2)cc1	-2	-7	6525	-7	-10	-1
Cc1ccnc(NC2(C(F)(F)F)N=C(c3ccccc3)NC2=O)c1 (stereo not drawn)	-3	32	19679*	-6	5	3
CC(=O)OC1(C(F)(F)F)Oc2ccccc2NC1=O (stereo not drawn)	2	-2	18158*	-17	7	?
COc1cc(OC)cc(C(=O)NC(=S)N2CCCCC2c2cccnc2)c1 (stereo not drawn)	-11	13	5037	-3	-6	-1
CCOC(=O)c1ccc(NC(=O)C2C3C=CC(C3)C2C(=O)O)cc1 (stereo not drawn)	-1	-1	5899	3	-3	0
Cc1ccc(Nc2nc3ccccc3n3nnnc23)cc1	-6	-12	4022	-3	-6	0
CC1CN(C(=O)CN2C(=O)NC3(CCCCCC3)C2=O)CC(C)O1 (stereo not drawn)	-3	25	24732*	-8	-4	-2
CN(c1cc(Cl)c2c(c1)OCO2)c1cc2c(c3c1ccn3C)C1CCC2C1 (stereo not drawn)	-3	nt	4553	nt	-1	-1
COc1ccc(-n2nc(C(=O)NCC(=O)NC(C)C)c3ccccc3c2=O)cc1OC	-2	18	3257	4	-23	-3
CCOc1ccc(CCNC(=O)Cn2ccc3cc(S(=O)(=O)N4CCCC4)ccc32)cc1	0	53*	6156	0	-1	0
CO/N=C/NC(=O)c1cn(-c2ccc(F)cc2)c(=O)c2ccccc12	-4	7	16209*	9	-2	-1
